Inconclusive results are not listed. Where a structure was tested more than once in an assay, its records may differ in their call. Active and inactive are the calls of the source. Rule for the calls, unless noted: active = hit-call score of the fitted dose curve at least 0.9, where 1 is the maximum; inactive = score below 0.9.

In assay [1] the target is human Retinoid X Receptor beta (RXRb), RXRB (gene 6257) (UniProt P28702). The assay can be described thus: ATG_RXRb_TRANS: Attagene TRANS-FACTORIAL HepG2 Assay for human Retinoid X Receptor beta (RXRb) (AID 2283013; active = hit-call score of the fitted dose curve at least 0.9, where 1 is the maximum). In short, it runs like this:
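Multiplexed TRANS reporter assay in HepG2; 24 h dosing; reporter mRNA by RT-PCR/CE fluorescence; gain-of-signal relative to DMSO.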

Read-out in assay [2]: E-selectin (Homo sapiens) (UniProt P16581)
The assay can be described thus: BSK_3C_Eselectin: BioMAP Diversity Plus: 3C Assay for Eselectin Biomarker Activity (AID 2283015).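 For outcome: cell surface E-selectin protein quantified by ELISA 24 h after dosing.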 As to conditions: primary human endothelial cells (HUVEC); actives raise or lower the signal. The gist of the method: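 Primary human umbilical vein endothelial cells (3C system) were dosed with chemical and cell-surface E-selectin measured by ELISA 24 h later. Bidirectional curve fitting used DMSO as negative control and baseline.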

Read-out in assay [3]: Interleukin-1 alpha (IL1a), IL1A (gene 3552)
The assay can be described thus: BSK_BE3C_IL1a: BioMAP Diversity Plus: BE3C Assay for Interleukin-1 alpha (IL1a) Biomarker Activity (AID 2283016). To be noted: primary human bronchial epithelial cells; actives raise or lower the signal. The gist of the method:
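Cultures of primary human bronchial epithelial cells receive test chemical. After 24 h, IL-1a is quantified by ELISA, while parallel wells are fixed in TCA and SRB-stained for total protein. Changes in either direction are fitted relative to DMSO.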

Read-out in assay [4]: Monocyte Chemoattractant Protein-1 (MCP1), CCL2 (gene 6347)
The assay can be described thus: BSK_3C_MCP1: BioMAP Diversity Plus: 3C Assay for Monocyte Chemoattractant Protein-1 (MCP1) Biomarker Activity (AID 2283017). As to conditions: primary human endothelial cells (HUVEC); actives raise or lower the signal. In short, it runs like this: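 Primary human umbilical vein endothelial cells (3C system) were exposed to test chemical for 24 h, after which MCP-1 was quantified by ELISA. Activity was fitted bidirectionally against DMSO as negative control and baseline.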

Read-out in assay [5]: Monocyte Chemoattractant Protein-1 (MCP1), CCL2 (gene 6347)
The assay can be described thus: BSK_4H_MCP1: BioMAP Diversity Plus: 4H Assay for Monocyte Chemoattractant Protein-1 (MCP1) Biomarker Activity (AID 2283018). To be noted: primary human endothelial cells (HUVEC); actives raise or lower the signal. In short, it runs like this:
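Readout: MCP-1 ELISA on compound-treated HUVEC, sampled 24 h post-dosing. Baseline and negative control DMSO; bidirectional fit. Overt toxicity checked alongside by sulforhodamine B protein staining at time of biomarker measurement.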

Read-out in assay [6]: Human Leukocyte Antigen - DR isotype (HLADR), HLA-DRA (gene 3122)
The assay can be described thus: BSK_3C_HLADR: BioMAP Diversity Plus: 3C Assay for Human Leukocyte Antigen - DR isotype (HLADR) Biomarker Activity (AID 2283019). As to conditions: primary human endothelial cells (HUVEC); actives raise or lower the signal. In short, it runs like this: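 Primary human umbilical vein endothelial cells (3C system) were dosed with compound and cell-surface HLA-DR was quantified by ELISA at 24 h. Activity was fitted bidirectionally against DMSO as negative control and baseline.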

Read-out in assay [7]: Interleukin-8 (IL8), CXCL8 (gene 3576)
The assay can be described thus: BSK_3C_IL8: BioMAP Diversity Plus: 3C Assay for Interleukin-8 (IL8) Biomarker Activity (AID 2283020). As to conditions: primary human endothelial cells (HUVEC); actives raise or lower the signal. The gist of the method: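 Human vascular endothelial cells (umbilical vein) in the 3C system; IL-8 level detected by ELISA at 24 h post-dose, with DMSO as baseline.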

Read-out in assay [8]: Monokine induced gamma interferon (MIG), CXCL9 (gene 4283)
The assay can be described thus: BSK_3C_MIG: BioMAP Diversity Plus: 3C Assay for Monokine induced gamma interferon (MIG) Biomarker Activity (AID 2283021).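 For AC50: MIG protein level measured by immunoassay in the treated endothelial cultures.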 As to conditions: primary human endothelial cells (HUVEC); actives raise or lower the signal. The gist of the method: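 After 24 h of treatment, human umbilical vein endothelial cultures (3C system) had their MIG biomarker level determined by ELISA, with DMSO serving as negative control.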

Assay [9] can be described thus: BSK_3C_SRB: Viability Assessment in the BioMAP Diversity Plus: 3C Assay (AID 2283023).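 Note: fitted both ways against DMSO so a hit may be signal rise or drop.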 To be noted: primary human endothelial cells (HUVEC). The gist of the method: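 Primary human umbilical vein endothelial cells in the 3C system were read 24 h after compound dosing. Total protein was stained with 0.1% sulforhodamine B after 10% TCA fixation and read at 560 nm, with bidirectional fitting against DMSO as baseline.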

Read-out in assay [10]: Matrix Metallopeptidase 1 (MMP1), MMP1 (gene 4312)
The assay can be described thus: BSK_BE3C_MMP1: BioMAP Diversity Plus: BE3C Assay for Matrix Metallopeptidase 1 (MMP1) Biomarker Activity (AID 2283024). As to conditions: primary human bronchial epithelial cells; actives raise or lower the signal. The gist of the method:
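Dose cells, wait 24 h, run MMP1 ELISA; cells are human bronchial epithelial primaries. Both increases and decreases relative to DMSO counted.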

Assay [11] is described as follows: BSK_3C_Vis: BioMAP Diversity Plus: 3C Assay for Morphology Visualization (AID 2283025).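 For AC50: light microscopy image of cell morphology used as background control.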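 Note: fitted both ways so gain or loss versus DMSO counts.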 To be noted: primary human endothelial cells (HUVEC). The gist of the method: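 Endothelial cells from human umbilical vein were treated with test chemicals for 24 h and inspected by light microscopy for changes in cell conformation.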
Read-out in assay [12]: Pselectin, SELP (gene 6403)
The assay can be described thus: BSK_4H_Pselectin: BioMAP Diversity Plus: 4H Assay for Pselectin Biomarker Activity (AID 2283026). As to conditions: primary human endothelial cells (HUVEC); actives raise or lower the signal. The gist of the method: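 Human vascular endothelium from umbilical vein; P-selectin measured by ELISA at 24 h post-dose, with cytotoxicity checked by sulforhodamine B total-protein staining in parallel cultures (0.1% SRB after 10% TCA fixation, read at 560 nm).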

The nature of assay [13]: BSK_4H_SRB: Viability Assessment in the BioMAP Diversity Plus: 4H Assay (AID 2283027).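 Note: cells exposed to compound for 24 h before staining; curves fitted both ways versus DMSO so AC50 may be loss or gain.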 As to conditions: primary human endothelial cells (HUVEC). In short, it runs like this:
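Human umbilical vein endothelial cells were dosed with chemical and, after 24 h, fixed with 10% TCA, stained with 0.1% sulforhodamine B, and read at 560 nm to give total protein as a cytotoxicity measure. Bidirectional fitting relative to DMSO control.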

Assay [14] can be described thus: BSK_BE3C_SRB: Viability Assessment in the BioMAP Diversity Plus: BE3C Assay (AID 2283028).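 For AC50: fitted both ways so AC50 may mark signal gain or loss versus DMSO.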 To be noted: primary human bronchial epithelial cells. In short, it runs like this:
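Human primary bronchial epithelial cells were exposed to test chemicals for 24 h. Total protein in parallel cultures was then measured by staining with 0.1% sulforhodamine B after 10% TCA fixation, with absorbance read at 560 nm. Activity was fitted bidirectionally against DMSO.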

Read-out in assay [15]: Thrombomodulin, THBD (gene 7056)
The assay can be described thus: BSK_3C_Thrombomodulin: BioMAP Diversity Plus: 3C Assay for Thrombomodulin Biomarker Activity (AID 2283029). As to conditions: primary human endothelial cells (HUVEC); actives raise or lower the signal. In short, it runs like this:
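Thrombomodulin ELISA, human primary HUVEC, 24 h post-dose; data fitted in both directions relative to DMSO.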

Read-out in assay [16]: Urokinase-type plasminogen activator receptor (uPAR), PLAUR (gene 5329)
The assay can be described thus: BSK_4H_uPAR: BioMAP Diversity Plus: 4H Assay for Urokinase-type plasminogen activator receptor (uPAR) Biomarker Activity (AID 2283030). To be noted: primary human endothelial cells (HUVEC); actives raise or lower the signal. The gist of the method: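 Primary human umbilical vein endothelial cells were exposed to chemical for 24 h before cell-surface uPAR was quantified by ELISA. Activity was fitted bidirectionally against the DMSO negative control baseline.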

For assay [17], the target named is human Thyroid Receptor alpha (THRa1), THRA (gene 7067) (UniProt P10827). The assay can be described thus: ATG_THRa1_TRANS: Attagene TRANS-FACTORIAL HepG2 Assay for human Thyroid Receptor alpha (THRa1) (AID 2283014; active = hit-call score of the fitted dose curve at least 0.9, where 1 is the maximum). In short, it runs like this:
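HepG2 cells transiently transfected with multiplexed GAL4-UAS reporter units for exogenous chimeric THRa1-Gal4; reporter mRNA measured 24 h after dosing by RT-PCR, 6-FAM labelling, HpaI digestion and capillary electrophoresis. Gain-of-signal fitted versus DMSO baseline.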

Assay [18] concerns the target human Vitamin D Receptor (VDR), VDR (gene 7421) (UniProt P11473). The assay can be described thus: ATG_VDR_TRANS: Attagene TRANS-FACTORIAL HepG2 Assay for human Vitamin D Receptor (VDR) (AID 2283022; active = hit-call score of the fitted dose curve at least 0.9, where 1 is the maximum). In short, it runs like this: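 HepG2 cells were transiently transfected with multiple GAL4-UAS reporter units, so signal reflects exogenous chimeric receptor-Gal4 activity. After 24 h compound exposure, reporter mRNA was measured by RT-PCR, fluorescent labelling and capillary electrophoresis, fitted for gain of signal versus DMSO.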

Assay [19] addresses Retinoic acid receptor RXR-alpha (Homo sapiens) (UniProt P19793). The assay can be described thus: ATG_RXRa_TRANS: Attagene TRANS-FACTORIAL HepG2 Assay for human Retinoid X Receptor alpha (RXRa) (AID 2283012; active = hit-call score of the fitted dose curve at least 0.9, where 1 is the maximum). In short, it runs like this: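 Cells (HepG2) carried transiently transfected GAL4-responsive reporter units. Following a 24 h chemical incubation, reporter mRNA induction was read via RT-PCR fragment analysis; DMSO served as negative control and baseline.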

Sequence of E-selectin (Homo sapiens) (P16581 whole entry, looked up): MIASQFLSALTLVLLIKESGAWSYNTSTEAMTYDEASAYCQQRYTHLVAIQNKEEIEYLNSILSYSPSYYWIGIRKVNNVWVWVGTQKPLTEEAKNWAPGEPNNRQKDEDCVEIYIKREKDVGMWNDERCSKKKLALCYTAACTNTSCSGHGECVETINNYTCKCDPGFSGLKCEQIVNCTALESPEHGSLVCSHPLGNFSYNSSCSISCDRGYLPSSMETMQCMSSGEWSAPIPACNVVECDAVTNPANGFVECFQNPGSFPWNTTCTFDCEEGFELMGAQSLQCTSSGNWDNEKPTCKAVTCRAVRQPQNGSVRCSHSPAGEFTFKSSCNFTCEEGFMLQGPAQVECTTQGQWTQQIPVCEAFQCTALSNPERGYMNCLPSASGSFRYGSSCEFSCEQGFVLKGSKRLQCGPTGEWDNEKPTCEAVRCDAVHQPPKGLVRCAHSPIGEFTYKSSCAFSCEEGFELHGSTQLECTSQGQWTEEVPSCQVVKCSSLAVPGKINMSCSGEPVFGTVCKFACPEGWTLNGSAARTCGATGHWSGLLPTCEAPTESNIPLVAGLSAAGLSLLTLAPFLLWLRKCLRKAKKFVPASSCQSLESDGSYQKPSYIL
Sequence of human Vitamin D Receptor (VDR), VDR (gene 7421) (P11473 whole entry, looked up, the tested form may be a part): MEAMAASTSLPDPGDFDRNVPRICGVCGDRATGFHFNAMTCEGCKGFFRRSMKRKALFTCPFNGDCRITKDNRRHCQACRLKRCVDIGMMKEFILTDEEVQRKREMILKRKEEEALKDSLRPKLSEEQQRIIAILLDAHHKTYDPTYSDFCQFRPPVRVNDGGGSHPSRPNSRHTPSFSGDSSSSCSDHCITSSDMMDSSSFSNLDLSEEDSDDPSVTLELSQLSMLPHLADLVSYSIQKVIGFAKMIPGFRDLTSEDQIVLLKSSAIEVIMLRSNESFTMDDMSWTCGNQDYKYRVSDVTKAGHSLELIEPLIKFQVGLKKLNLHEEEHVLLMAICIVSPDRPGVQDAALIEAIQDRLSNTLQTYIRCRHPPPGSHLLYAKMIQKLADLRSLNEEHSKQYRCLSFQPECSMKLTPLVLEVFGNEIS
Sequence of human Thyroid Receptor alpha (THRa1), THRA (gene 7067) (P10827 whole entry, looked up, the tested form may be a part): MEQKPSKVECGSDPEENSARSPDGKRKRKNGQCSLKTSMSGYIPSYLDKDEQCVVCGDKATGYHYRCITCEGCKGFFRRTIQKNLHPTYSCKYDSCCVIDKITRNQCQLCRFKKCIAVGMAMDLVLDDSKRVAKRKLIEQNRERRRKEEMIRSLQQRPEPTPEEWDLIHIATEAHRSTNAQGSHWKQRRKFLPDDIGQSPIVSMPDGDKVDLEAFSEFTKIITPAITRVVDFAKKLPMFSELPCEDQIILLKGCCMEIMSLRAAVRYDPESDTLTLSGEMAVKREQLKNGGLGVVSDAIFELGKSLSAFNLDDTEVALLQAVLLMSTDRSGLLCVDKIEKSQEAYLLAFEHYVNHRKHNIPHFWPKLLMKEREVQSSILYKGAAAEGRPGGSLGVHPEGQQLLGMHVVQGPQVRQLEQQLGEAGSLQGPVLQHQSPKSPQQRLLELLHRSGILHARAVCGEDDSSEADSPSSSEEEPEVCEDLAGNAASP
Sequence of human Retinoid X Receptor beta (RXRb), RXRB (gene 6257) (P28702 whole entry, looked up): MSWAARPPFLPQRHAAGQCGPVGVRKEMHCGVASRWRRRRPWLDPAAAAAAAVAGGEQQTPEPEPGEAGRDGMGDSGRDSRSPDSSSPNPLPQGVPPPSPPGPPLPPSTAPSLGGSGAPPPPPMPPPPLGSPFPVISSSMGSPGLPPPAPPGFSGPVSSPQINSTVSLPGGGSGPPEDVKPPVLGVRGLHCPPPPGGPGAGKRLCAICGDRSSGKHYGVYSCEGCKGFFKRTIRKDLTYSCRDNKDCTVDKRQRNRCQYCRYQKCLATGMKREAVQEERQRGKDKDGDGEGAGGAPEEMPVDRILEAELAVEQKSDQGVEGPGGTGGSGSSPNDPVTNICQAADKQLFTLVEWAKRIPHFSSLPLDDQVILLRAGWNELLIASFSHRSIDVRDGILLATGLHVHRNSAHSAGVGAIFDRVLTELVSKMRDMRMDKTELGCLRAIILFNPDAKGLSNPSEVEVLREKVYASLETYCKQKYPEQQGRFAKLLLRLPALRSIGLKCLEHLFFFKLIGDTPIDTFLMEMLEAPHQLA
Sequence of Retinoic acid receptor RXR-alpha (Homo sapiens) (P19793 whole entry, looked up, the tested form may be a part): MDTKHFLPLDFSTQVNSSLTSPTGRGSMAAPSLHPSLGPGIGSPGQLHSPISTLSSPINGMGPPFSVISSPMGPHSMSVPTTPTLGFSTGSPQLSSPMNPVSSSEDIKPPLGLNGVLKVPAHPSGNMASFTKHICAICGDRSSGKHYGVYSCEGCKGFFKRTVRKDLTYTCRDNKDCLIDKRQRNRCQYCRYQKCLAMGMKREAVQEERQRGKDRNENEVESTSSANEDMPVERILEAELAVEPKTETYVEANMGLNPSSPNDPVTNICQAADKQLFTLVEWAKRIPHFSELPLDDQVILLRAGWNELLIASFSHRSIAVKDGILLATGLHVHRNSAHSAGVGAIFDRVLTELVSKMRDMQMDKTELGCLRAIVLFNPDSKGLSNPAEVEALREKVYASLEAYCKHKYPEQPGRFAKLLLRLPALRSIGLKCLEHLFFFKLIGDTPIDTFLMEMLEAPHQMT

Turning to `C=CC(=O)OCC(CO)(COC(=O)C=C)COC(=O)C=C`, the result in assay [1] and in assay [15] was inactive. For the same compound, the AC50 (usually the concentration giving half of the maximal activity seen) in [2] was 269 nM (active); in assay [3], 898 nM (active); in assay [4], 185 nM (active); in [5], 333 nM (active); in assay [6] it was 135 nM (active); in [7], 0.303 µM (active). Also, the concentration at half-maximal activity (AC50) in assay [8] is 602 nM (active); in [9] it was 294 nM (active); in assay [10] it was 3.22 µM (active); in assay [11] it was 174 nM (active); in [12] it was 341 nM (active); in assay [13], 566 nM (active). Moreover, the AC50 in [14] was 20 µM (active); in [16] it was 964 nM (active).

Turning to `C=C(C)C(N)=O`, the call in [17], in [2], in assay [3], in assay [4], in assay [5] and in assay [6] was inactive. The outcome in assay [7], in assay [8], in [18], in [9], in assay [10] and in assay [11] was inactive. Moreover, the result in [12], in [14], in assay [15] and in assay [16] was inactive.

Take `CCCCCCCCCCO[C@@H]1O[C@H](CO)[C@@H](O)[C@H](O)[C@H]1O`: the compound was classed as inactive in [1].

In the case of `CC(CCO)CC(C)(C)C` (centres undefined), the compound was classed as inactive in assay [19] and in [18].

For the compound `[Na+]`, in assay [17], the outcome was inactive.

Turning to `CCC(CC)CO`, in assay [17], the outcome was inactive.

As to `Nc1ccc(O)c(N)c1`, in assay [1], the compound was classed as inactive.

For the compound `CCOC(=O)COC(=O)c1ccccc1C(=O)OCC`, the outcome in assay [18] was inactive.

On to `O=S(=O)(O)C(F)(F)C(F)(F)OC(F)(F)C(F)(F)F`, for which the result in [2], in [3], in assay [4], in assay [5], in assay [6] and in assay [7] was inactive. Moreover, the outcome in assay [8], in assay [9], in assay [10], in [12], in assay [14] and in assay [15] was inactive. The outcome in [16] was inactive. Besides, the half-maximal activity concentration (AC50) was 5.95 µM (active) in [7] and 42.9 µM (active) in assay [10].

With `CC(C)N1C(=O)c2ccccc2C1=O`, the compound was classed as inactive in assay [1] and in [17].

On to `C=C/C(C)=C/C/C=C(\C)CCC=C(C)C`, for which the compound was called inactive in assay [1] and in assay [18].

With `CC/C=C\C#N`, the compound was classed as inactive in [17] and in assay [18].

`COc1ccc2[nH]cc(CCNC(C)=O)c2c1`: the outcome in assay [1], in [17] and in assay [18] was inactive.

Take `Cc1cccc(C)c1`: the compound was called inactive in assay [17].

Turning to `CC1=CCC(C(C)(C)O)CC1` (centres undefined), the call in assay [17] was inactive.

`CC1COC(=O)O1` (centres undefined): the call in [17] was inactive.

For the compound `CC(=O)c1ccc(C)cc1`, the compound was classed as inactive in assay [1], in [2], in assay [3], in [4], in [5] and in [6]. In addition, the outcome in assay [7], in [8], in assay [9], in assay [10], in assay [12] and in assay [14] was inactive. For the same compound, the outcome in assay [15] and in assay [16] was inactive.

Take `CCOC(=O)CCCCCCCCC(=O)OCC`: the result in assay [2], in assay [3], in [4], in assay [5], in assay [6] and in [7] was inactive. The outcome in assay [8], in [9], in assay [10], in assay [11], in assay [12] and in assay [14] was inactive. For the same compound, the outcome in assay [15] and in [16] was inactive.
